# PubChem BioAssay
# Records with an inconclusive call do not appear. For some of these results: Results with a measured potency or affinity are listed apart. The source made the active and inactive calls. Unless noted, the rule behind the calls is not given here.
# Columns and labels:
# [1] = suppressors of polyQ aggregation in yeast, 75Q-TubU reporter (AID 1593); conditions: Yeast 75Q polyglutamine aggregation reporter
# [2] = rescue of polyQ-huntingtin neuronal dysfunction in worms, whole organism, C. elegans mechanosensory neurons, N-terminal huntingtin (AID 1599); conditions: touch response, stronger effect = higher value
# [3] = inhibitors of mitochondrial cytochrome c release, biochemical, purified mitochondria (AID 1603); conditions: stronger effect = lower value;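 note: mouse liver mitochondria challenged with calcium chloride; signal normalized to the plate average as 100%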
# [4] = inhibitors of polyQ protein aggregation (AID 1604); conditions: polyglutamine-induced protein aggregation inhibition assay; stronger effect = higher value; tested at 2.5 µM
# [5] = enhancers of glutamate uptake in motor neurons, MN-1 cell line (AID 1612); conditions: MN-1 motor neuron cells, stronger effect = higher value;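 note: tested at 1 µM final; 0% = mean of DMSO vehicle wells on each plate; positive means more glutamate uptake than control and negative means less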
# [6] = reducers of polyQ inclusions in PC12 cells, cell-based, NGF-treated PC12, GFPQ80 (AID 1614); conditions: PC12 NGF-treated GFP-polyQ80 inclusion reduction;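 note: lower means fewer inclusions and 0 means no inclusions at all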
# [7] = suppressors of polyglutamine aggregation in yeast, 75Q-TubH (AID 1616); conditions: S. cerevisiae 75Q-TubH polyglutamine aggregation suppression; stronger effect = higher value
# [8] = system: Hepatitis C virus NS3 helicase; assay: HCV NS3 helicase inhibitors, primary screen, biochemical, fluorescence polarization, LOPAC1280 library (AID 687035; in the data active = inhibition above about 37%); conditions: Purified HCV NS3 helicase, Cy5-dT15 ssDNA binding fluorescence polarization; stronger effect = higher value; concentration not given here
# [9] = system: Aerobactin synthetase IucA (Klebsiella pneumoniae, hypervirulent); assay: IucA enzyme inhibition, biochemical, LOPAC library, absorbance readout (AID 1346212); conditions: IucA enzyme assay, absorbance (OD) readout; stronger effect = lower value;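 tested at 8 µM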;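 note: 100% = no compound wells and 0% = no enzyme wells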
# [10] = phospholipid biosynthesis inhibitors in animal cells, primary screen, cell-based, LOPAC library, screen 4 (AID 1347384); conditions: phospholipid biosynthesis inhibition screen, at 10 µM
# [11] = modulation of C. elegans fzo-1 (AID 1259413);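 note: fzo-1 mutant C. elegans worms in liquid wells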; conditions: C. elegans fzo-1 modulator screen, mean read-out; stronger effect = higher value
# [12] = growth inhibition of DIPG glioma cells, dose response, cell-based, SU-DIPG-XIII, MIPE4.0, CellTiter-Glo, qHTS (AID 1347061; cut-off not given, nearly all actives have AC50 up to about 37 µM;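 note: cells exposed to compound for 48 hours before readout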); conditions: SU-DIPG-XIII viability, CellTiter-Glo ATP luminescence
# [13] = growth inhibition of DIPG glioma cells, dose response, cell-based, SU-DIPG-IV, MIPE4.0, CellTiter-Glo, qHTS (AID 1347063; cut-off not given, nearly all actives have AC50 up to about 30 µM;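 note: compound exposure lasted 48 hours before the viability readout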); conditions: SU-DIPG-IV viability, CellTiter-Glo ATP luminescence
# [14] = SU-DIPG-VI glioma cell viability, MIPE4.0 library, CellTiter-Glo luminescence, qHTS (AID 1347066; cut-off not given, nearly all actives have AC50 up to about 30 µM;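 note: cells exposed to compound for 48 hours before readout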); conditions: CellTiter-Glo ATP luminescence
# [15] = hESC survival regulators, cell-based (AID 493140); conditions: human embryonic stem cell survival screen; stronger effect = higher value;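 note: cells exposed to compounds for four days before counting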
# [16] = system: Aerobactin synthetase IucA (Klebsiella pneumoniae); assay: IucA aerobactin synthetase inhibitors, biochemical, Tocris library, absorbance (AID 1345561); conditions: purified IucA enzyme assay, absorbance (OD) read-out; stronger effect = lower value;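 tested at 8 µM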;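 note: 100% = enzyme without compound and 0% = no enzyme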
# [17] = growth inhibition of DIPG glioma cells, dose response, cell-based, SU-DIPG-XVII, MIPE5.0, CellTiter-Glo, qHTS (AID 1347060; cut-off not given, nearly all actives have AC50 up to about 26 µM;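 for AC50: cells exposed to compound for 48 hours before viability readout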); conditions: SU-DIPG-XVII viability, CellTiter-Glo ATP luminescence
# [18] = SU-DIPG-XXV glioma cell viability, MIPE5.0 library, qHTS (AID 1347068; cut-off not given, nearly all actives have IC50 up to about 30 µM;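 for IC50: cells exposed to compound for 48 hours before viability readout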)
# [19] = molecular target: ATP-dependent translocase ABCB1 (Homo sapiens) (UniProt P08183); assay: MDR1 (ABCB1) efflux transporter inhibition, cell-based (AID 377; in the data active = fluorescence slope change above about 50%); conditions: MDR1-expressing cells, fluorescent substrate accumulation slope; stronger effect = higher value; concentration not given here
# ATP-dependent translocase ABCB1 (Homo sapiens), sequence (P08183 whole entry, looked up): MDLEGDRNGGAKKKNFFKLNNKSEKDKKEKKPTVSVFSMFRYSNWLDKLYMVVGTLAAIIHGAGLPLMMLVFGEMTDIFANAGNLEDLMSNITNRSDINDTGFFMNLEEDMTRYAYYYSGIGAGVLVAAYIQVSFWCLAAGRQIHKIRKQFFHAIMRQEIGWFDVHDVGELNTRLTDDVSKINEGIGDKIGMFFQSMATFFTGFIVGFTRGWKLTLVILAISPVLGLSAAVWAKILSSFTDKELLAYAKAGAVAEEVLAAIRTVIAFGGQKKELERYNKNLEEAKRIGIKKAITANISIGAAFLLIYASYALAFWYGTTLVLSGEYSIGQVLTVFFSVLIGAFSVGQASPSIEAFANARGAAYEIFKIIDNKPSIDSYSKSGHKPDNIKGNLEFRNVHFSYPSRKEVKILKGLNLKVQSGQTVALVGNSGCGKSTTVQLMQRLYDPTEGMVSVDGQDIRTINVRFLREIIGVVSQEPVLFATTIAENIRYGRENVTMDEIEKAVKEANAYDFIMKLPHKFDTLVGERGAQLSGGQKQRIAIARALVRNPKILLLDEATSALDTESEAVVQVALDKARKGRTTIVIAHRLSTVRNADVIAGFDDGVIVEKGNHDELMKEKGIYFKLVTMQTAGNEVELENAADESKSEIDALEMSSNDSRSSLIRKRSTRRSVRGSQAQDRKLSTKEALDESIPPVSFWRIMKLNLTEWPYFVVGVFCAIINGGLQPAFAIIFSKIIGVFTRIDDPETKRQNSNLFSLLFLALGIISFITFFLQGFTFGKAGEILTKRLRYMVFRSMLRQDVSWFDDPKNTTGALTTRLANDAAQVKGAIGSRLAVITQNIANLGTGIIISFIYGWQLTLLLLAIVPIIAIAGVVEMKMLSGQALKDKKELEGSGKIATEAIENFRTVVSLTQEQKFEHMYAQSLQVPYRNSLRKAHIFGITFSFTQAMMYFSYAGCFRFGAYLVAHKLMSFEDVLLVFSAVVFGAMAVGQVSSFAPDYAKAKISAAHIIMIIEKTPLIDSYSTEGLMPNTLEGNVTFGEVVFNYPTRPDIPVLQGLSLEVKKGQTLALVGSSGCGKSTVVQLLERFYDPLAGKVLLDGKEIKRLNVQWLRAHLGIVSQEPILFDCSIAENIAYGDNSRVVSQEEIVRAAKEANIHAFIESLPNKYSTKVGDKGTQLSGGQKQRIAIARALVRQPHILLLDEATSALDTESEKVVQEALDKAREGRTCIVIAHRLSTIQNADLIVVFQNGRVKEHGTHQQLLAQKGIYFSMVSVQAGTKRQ
# [20] = modifiers of HSF1 nuclear foci, imaging, Selleck Cancer Library (AID 1347162; in the data active = plate-normalised HSF1 focus index below about 0.46); conditions: human cells, at 10 µM; SSMD: measured here: HSF1 foci SSMD mean; cell count: measured here: cell number; plate-normalised HSF1 focus index: stronger effect = lower value
smiles,measurement,setting,value
CC(CCc1ccccc1)NC(C)C(O)c1ccc(O)cc1 (stereo unspecified),score,[1],1.53
same,rescue above control,[2],1.38
same,cytochrome c release ratio,[3],0.84
same,inhibition of aggregation,[4],63.6%
same,glutamate uptake change,[5],-2.97%
same,inclusion score,[6],2
same,aggregation suppression score,[7],1.46
same,inhibition,[8],-5% (inactive)
same,remaining activity,[9],104% (inactive)
same,outcome,[10],inactive
COc1ccc(C(CN(C)C)C2(O)CCCCC2)cc1 (stereo unspecified),inhibition,[8],-1% (inactive)
same,mean signal,[11],261 (inactive)
same,outcome,[12],inactive
same,outcome,[13],inactive
same,outcome,[14],inactive
same,outcome,[10],inactive
O=c1[nH]oc2c1CCNC2,score,[1],1.55
same,rescue above control,[2],-2.56
same,cytochrome c release ratio,[3],0.75
same,inhibition of aggregation,[4],73%
same,glutamate uptake change,[5],5.07%
same,inclusion score,[6],2
same,aggregation suppression score,[7],1.43
same,survival,[15],19.5 (inactive)
same,inhibition,[8],-5% (inactive)
same,remaining activity,[16],79% (inactive)
same,remaining activity,[9],100% (inactive)
same,outcome,[10],inactive
O=C(O)CCCc1ccc(N(CCCl)CCCl)cc1,score,[1],-0.24
same,rescue above control,[2],-3.71
same,cytochrome c release ratio,[3],1.24
same,inhibition of aggregation,[4],81.4%
same,glutamate uptake change,[5],-0.49%
same,aggregation suppression score,[7],0.0151
same,survival,[15],4.5 (inactive)
same,inhibition,[8],-3% (inactive)
same,mean signal,[11],236 (inactive)
same,remaining activity,[9],115% (inactive)
same,AC50,[17],0.934 µM (active)
same,outcome,[12],inactive
same,outcome,[13],inactive
same,outcome,[14],inactive
same,outcome,[18],inactive
N[C@@H](Cc1ccc(N(CCCl)CCCl)cc1)C(=O)O,fluorescence slope change,[19],94.7% (active)
same,score,[1],1.14
same,rescue above control,[2],-0.78
same,cytochrome c release ratio,[3],0.77
same,inhibition of aggregation,[4],49.4%
same,glutamate uptake change,[5],15.9%
same,aggregation suppression score,[7],1.07
same,remaining activity,[9],104% (inactive)
same,AC50,[17],4.17 µM (active)
same,AC50,[13],13.2 µM (active)
same,IC50,[18],29.5 µM (active)
same,SSMD,[20],1.42
same,cell count,[20],7340
same,plate-normalised HSF1 focus index,[20],1.09 (inactive)
CCC1(c2ccc(N)cc2)CCC(=O)NC1=O (stereo unspecified),score,[1],1.07
same,rescue above control,[2],12.8
same,cytochrome c release ratio,[3],0.66
same,inhibition of aggregation,[4],-9.29%
same,glutamate uptake change,[5],15.1%
same,inclusion score,[6],2
same,aggregation suppression score,[7],1.06
same,survival,[15],19.8 (inactive)
same,inhibition,[8],-3% (inactive)
same,mean signal,[11],262 (inactive)
same,outcome,[17],inactive
same,outcome,[12],inactive
same,outcome,[13],inactive
same,outcome,[14],inactive
same,outcome,[18],inactive
same,SSMD,[20],1.46
same,cell count,[20],7280
same,plate-normalised HSF1 focus index,[20],1.05 (inactive)
same,outcome,[10],inactive
